The values below come from ChEMBL document CHEMBL1961873, “Compounds: GSK PKIS; Assays: Nanosyn kinase panel” (2012).

The target in experiment [1] is High affinity nerve growth factor receptor (Homo sapiens) (UniProt P04629). Conditions: at 1 µM.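 Further: each value is the mean percent inhibition of TRKA.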
In experiment [2] the target is BDNF/NT-3 growth factors receptor (Homo sapiens) (UniProt Q16620). Conditions: at 0.1 µM.
For experiment [3] the target is unchanged. The following applies: at 1 µM.
The target in experiment [4] is NT-3 growth factor receptor (Homo sapiens) (UniProt Q16288). Conditions: at 0.1 µM.
NT-3 growth factor receptor (Homo sapiens), sequence (Q16288 32-839 limits assumed): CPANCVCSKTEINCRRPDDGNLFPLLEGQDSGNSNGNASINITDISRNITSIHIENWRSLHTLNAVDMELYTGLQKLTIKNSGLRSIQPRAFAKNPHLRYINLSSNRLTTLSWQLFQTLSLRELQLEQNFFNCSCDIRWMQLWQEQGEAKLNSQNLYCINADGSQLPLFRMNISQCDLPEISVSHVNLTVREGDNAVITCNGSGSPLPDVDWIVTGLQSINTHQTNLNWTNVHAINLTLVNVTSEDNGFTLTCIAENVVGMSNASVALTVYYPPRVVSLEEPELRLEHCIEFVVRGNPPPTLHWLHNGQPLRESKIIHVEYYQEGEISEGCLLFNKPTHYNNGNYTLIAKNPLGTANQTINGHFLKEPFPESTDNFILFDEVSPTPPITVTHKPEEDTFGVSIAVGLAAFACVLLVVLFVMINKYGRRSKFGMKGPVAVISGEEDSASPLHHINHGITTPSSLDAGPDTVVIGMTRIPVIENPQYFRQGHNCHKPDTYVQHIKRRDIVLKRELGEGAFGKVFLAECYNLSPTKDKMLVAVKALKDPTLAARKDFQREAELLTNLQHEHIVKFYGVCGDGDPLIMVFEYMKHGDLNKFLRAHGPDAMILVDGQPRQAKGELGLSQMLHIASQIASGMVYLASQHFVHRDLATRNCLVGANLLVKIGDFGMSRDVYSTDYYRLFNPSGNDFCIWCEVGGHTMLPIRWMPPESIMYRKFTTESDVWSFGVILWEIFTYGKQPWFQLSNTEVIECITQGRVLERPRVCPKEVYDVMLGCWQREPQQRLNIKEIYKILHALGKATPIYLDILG
Experiment [5] has the same target. Conditions: at 1 µM.
The target in experiment [6] is T1, Tyrosine-protein kinase TXK (Homo sapiens) (UniProt P42681).
T1 sequence (whole entry): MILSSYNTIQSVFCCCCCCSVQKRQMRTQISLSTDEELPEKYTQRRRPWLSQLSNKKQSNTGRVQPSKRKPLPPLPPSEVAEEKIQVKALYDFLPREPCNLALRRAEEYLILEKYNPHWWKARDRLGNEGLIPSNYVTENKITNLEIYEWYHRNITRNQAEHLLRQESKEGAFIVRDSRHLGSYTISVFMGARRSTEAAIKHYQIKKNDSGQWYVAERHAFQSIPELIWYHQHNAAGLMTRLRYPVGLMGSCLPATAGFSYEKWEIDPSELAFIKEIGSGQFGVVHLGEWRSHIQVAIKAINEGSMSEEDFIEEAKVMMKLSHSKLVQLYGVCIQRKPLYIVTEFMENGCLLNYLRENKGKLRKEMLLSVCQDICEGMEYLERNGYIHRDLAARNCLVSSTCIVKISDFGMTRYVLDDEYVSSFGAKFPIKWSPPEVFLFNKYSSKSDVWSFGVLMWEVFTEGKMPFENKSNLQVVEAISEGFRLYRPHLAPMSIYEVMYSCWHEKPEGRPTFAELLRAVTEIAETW
Conditions: at 0.1 µM.

For experiment [7], the target named is T1, Tyrosine-protein kinase TXK (Homo sapiens). Conditions: at 1 µM.
Experiment [8] addresses Non-receptor tyrosine-protein kinase TYK2 (Homo sapiens) (UniProt P29597). Conditions: at 0.1 µM.
Experiment [9] deals with T2, Dual specificity protein kinase TTK (Homo sapiens) (UniProt P33981).
T2 sequence (whole entry): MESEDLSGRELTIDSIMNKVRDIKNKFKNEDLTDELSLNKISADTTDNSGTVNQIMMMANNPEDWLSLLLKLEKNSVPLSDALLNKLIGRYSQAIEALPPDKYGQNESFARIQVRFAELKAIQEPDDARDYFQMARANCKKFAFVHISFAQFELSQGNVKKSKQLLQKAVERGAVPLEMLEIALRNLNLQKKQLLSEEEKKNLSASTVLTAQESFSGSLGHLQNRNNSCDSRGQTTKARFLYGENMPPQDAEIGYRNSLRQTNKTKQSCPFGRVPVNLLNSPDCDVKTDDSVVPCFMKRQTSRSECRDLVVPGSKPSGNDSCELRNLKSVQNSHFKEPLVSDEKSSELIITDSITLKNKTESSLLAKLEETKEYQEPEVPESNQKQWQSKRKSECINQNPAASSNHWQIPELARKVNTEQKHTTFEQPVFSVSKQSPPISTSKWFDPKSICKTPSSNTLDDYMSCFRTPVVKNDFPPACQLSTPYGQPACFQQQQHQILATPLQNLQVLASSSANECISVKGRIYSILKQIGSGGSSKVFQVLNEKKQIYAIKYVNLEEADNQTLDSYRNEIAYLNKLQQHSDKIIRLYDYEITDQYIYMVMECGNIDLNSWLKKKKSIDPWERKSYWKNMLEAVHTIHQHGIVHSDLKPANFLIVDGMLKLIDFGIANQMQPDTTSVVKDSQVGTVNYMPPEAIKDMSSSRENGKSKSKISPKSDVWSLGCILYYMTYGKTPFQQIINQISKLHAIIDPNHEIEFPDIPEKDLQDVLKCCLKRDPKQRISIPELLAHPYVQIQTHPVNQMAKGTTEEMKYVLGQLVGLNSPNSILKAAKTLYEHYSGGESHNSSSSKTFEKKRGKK
Conditions: at 1 µM.

Experiment [10] has as its target T3, Aurora kinase A (Homo sapiens) (UniProt O14965).
T3 sequence (whole entry): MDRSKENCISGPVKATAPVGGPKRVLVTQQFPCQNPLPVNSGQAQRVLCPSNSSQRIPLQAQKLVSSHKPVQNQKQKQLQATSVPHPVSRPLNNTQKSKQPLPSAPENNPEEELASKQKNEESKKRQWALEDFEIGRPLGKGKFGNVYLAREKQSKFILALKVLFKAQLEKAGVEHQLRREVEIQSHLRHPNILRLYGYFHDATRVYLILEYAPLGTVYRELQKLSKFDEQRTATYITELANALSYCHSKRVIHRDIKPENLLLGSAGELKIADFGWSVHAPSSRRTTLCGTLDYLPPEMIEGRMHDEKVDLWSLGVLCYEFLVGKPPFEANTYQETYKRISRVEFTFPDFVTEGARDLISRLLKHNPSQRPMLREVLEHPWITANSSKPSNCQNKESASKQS
Conditions: at 0.1 µM.

Experiment [11] addresses T3, Aurora kinase A (Homo sapiens). Conditions: at 1 µM.
In experiment [12] the target is Aurora kinase B (Homo sapiens) (UniProt Q96GD4). Conditions: at 0.1 µM.
Aurora kinase B (Homo sapiens), sequence (Q96GD4 whole entry): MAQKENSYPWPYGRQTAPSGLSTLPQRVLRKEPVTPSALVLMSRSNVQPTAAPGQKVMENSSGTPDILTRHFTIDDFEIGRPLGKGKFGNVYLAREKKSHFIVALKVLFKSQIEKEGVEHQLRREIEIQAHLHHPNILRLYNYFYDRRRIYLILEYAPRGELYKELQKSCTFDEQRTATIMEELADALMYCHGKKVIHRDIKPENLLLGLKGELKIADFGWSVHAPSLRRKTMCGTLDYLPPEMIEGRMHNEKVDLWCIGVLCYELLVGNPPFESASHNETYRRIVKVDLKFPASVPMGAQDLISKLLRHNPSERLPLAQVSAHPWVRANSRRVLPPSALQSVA
Experiment [13] has the same target. Conditions: at 1 µM.
In experiment [14] the target is T4, Aurora kinase C (Homo sapiens) (UniProt Q9UQB9).
T4 sequence (whole entry): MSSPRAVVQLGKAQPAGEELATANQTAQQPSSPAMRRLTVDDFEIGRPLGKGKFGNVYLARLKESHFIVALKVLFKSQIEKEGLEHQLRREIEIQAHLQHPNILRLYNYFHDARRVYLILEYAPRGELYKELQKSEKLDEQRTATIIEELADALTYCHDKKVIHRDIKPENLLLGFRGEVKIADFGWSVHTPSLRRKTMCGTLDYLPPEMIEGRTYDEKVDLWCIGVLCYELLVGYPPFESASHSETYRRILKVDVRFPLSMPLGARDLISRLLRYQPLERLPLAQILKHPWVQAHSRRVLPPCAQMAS
The following applies: at 0.1 µM.

Experiment [15] addresses T4, Aurora kinase C (Homo sapiens). The following applies: at 1 µM.
The target of experiment [16] is Serine/threonine-protein kinase 10 (Homo sapiens) (UniProt O94804). The following applies: at 0.1 µM.
Serine/threonine-protein kinase 10 (Homo sapiens), sequence (O94804 whole entry, looked up): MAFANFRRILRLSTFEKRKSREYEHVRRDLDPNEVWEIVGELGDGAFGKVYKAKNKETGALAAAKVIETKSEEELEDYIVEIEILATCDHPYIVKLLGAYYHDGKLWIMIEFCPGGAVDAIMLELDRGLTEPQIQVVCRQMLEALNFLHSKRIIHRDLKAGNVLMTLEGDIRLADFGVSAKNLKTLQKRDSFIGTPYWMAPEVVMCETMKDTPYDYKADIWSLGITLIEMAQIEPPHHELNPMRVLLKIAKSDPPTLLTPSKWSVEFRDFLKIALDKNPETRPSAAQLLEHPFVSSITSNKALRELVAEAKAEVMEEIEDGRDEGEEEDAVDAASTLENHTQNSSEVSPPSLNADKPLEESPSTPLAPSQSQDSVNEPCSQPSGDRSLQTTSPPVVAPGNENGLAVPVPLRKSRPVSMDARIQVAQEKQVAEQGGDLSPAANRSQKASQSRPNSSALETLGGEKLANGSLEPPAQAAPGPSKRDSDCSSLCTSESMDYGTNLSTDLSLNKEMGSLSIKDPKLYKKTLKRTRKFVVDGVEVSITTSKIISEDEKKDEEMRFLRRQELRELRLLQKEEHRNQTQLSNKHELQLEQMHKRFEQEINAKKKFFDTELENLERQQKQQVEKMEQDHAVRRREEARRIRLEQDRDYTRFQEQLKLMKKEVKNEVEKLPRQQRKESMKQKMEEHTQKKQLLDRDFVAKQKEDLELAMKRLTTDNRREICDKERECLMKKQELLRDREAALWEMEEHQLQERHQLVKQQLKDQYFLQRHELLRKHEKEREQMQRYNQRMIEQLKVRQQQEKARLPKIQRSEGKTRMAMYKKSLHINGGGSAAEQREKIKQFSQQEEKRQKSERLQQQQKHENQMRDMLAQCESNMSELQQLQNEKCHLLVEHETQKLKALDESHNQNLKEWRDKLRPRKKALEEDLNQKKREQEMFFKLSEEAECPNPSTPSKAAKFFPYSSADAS
Experiment [17] shares this target. The following applies: at 1 µM.
Experiment [18] has as its target T5, Mitogen-activated protein kinase kinase kinase kinase 2 (Homo sapiens) (UniProt Q12851).
T5 sequence (whole entry): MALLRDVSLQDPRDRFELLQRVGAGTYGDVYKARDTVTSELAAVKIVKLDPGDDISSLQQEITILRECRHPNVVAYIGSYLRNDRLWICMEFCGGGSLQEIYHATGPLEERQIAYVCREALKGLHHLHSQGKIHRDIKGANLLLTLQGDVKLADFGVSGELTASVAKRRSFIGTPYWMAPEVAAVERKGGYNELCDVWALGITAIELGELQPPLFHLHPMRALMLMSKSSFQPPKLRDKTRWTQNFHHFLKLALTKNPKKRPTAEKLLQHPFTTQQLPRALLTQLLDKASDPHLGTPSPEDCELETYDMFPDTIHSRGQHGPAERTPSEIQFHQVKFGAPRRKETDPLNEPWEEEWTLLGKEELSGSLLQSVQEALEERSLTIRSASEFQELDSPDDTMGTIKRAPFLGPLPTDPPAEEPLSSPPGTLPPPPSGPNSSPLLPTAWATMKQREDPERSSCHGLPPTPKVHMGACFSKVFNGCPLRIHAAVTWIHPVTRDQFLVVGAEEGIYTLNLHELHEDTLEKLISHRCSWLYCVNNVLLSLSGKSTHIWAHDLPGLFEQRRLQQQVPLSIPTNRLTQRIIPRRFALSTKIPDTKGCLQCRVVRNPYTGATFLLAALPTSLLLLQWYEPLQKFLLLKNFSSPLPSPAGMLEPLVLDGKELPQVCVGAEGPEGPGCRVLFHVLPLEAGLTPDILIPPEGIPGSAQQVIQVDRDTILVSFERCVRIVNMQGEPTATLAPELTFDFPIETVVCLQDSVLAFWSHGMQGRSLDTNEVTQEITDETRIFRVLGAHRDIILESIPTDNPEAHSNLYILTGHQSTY
Conditions: at 0.1 µM.

For experiment [19], the target named is T5, Mitogen-activated protein kinase kinase kinase kinase 2 (Homo sapiens). Conditions: at 1 µM.
Experiment [20] has as its target Mitogen-activated protein kinase kinase kinase kinase 4 (Homo sapiens) (UniProt O95819). Conditions: at 0.1 µM.

Non-receptor tyrosine-protein kinase TYK2 (Homo sapiens), sequence (P29597 whole entry): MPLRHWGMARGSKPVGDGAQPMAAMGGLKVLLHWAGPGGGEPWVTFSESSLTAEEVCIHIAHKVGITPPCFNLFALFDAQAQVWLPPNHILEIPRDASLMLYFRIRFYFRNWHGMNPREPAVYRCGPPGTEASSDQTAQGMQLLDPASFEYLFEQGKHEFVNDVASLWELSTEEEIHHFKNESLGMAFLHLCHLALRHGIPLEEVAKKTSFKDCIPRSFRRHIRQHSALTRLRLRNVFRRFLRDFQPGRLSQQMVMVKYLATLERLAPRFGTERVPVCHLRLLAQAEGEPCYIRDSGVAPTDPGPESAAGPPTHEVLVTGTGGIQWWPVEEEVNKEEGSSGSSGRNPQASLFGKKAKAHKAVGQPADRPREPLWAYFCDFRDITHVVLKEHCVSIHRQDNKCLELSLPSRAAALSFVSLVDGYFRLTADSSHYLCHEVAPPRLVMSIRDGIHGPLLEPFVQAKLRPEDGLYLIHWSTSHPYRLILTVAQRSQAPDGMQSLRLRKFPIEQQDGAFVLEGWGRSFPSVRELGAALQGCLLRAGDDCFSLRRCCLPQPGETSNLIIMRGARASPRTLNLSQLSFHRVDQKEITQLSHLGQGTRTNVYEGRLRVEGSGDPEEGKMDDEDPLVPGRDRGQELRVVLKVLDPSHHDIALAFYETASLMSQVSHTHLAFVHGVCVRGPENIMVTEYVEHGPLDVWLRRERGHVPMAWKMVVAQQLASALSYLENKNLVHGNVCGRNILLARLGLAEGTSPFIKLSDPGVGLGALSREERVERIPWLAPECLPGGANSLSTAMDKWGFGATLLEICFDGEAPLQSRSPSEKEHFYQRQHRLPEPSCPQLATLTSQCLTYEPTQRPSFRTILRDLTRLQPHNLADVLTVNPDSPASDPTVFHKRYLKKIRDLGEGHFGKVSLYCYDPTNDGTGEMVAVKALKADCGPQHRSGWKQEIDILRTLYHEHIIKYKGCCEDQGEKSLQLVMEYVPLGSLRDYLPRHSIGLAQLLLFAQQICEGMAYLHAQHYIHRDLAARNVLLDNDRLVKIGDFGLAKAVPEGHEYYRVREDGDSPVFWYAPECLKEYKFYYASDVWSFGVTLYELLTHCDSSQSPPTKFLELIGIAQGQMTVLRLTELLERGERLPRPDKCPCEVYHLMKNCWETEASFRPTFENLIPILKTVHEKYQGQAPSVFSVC
High affinity nerve growth factor receptor (Homo sapiens), sequence (P04629 33-796 limits assumed): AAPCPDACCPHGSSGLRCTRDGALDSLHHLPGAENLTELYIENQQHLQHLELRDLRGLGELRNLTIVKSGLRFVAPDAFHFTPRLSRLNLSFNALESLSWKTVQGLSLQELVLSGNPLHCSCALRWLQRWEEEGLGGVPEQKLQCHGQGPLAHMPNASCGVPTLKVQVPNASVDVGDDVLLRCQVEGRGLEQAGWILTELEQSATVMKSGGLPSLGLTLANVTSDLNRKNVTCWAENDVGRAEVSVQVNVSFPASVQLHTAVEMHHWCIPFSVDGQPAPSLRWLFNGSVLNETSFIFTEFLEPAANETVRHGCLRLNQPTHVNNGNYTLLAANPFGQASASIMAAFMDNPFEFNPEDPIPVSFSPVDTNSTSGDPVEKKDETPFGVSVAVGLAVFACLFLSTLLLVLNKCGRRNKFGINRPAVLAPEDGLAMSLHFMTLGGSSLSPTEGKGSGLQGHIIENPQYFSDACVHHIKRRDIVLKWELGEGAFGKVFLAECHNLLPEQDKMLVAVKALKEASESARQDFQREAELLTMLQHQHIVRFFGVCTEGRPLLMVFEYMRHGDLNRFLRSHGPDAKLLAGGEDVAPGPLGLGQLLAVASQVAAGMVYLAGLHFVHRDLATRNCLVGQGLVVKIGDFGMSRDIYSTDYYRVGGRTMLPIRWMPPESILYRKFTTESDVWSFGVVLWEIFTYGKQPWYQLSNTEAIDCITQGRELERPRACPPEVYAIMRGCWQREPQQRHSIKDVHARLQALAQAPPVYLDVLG
BDNF/NT-3 growth factors receptor (Homo sapiens), sequence (Q16620 32-822 limits assumed): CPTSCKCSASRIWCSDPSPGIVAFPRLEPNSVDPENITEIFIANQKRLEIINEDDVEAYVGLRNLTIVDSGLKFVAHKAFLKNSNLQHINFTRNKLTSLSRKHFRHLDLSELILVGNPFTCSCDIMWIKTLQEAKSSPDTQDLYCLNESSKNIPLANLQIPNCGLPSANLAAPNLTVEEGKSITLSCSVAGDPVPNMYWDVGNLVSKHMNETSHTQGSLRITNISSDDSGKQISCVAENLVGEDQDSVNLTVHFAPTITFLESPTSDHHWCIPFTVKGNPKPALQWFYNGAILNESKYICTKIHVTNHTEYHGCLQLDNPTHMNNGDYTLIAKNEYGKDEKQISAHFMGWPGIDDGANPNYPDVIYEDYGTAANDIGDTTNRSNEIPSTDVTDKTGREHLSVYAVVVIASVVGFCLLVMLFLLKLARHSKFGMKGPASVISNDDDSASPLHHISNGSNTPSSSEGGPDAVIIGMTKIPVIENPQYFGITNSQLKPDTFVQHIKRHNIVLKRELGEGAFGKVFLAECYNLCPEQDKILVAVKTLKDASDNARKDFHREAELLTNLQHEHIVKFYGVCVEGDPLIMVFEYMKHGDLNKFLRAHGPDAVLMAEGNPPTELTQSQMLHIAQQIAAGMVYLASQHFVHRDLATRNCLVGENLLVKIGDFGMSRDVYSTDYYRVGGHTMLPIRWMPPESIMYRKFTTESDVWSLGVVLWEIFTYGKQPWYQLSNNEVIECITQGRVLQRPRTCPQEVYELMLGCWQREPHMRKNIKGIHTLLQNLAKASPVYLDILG

As for `Nc1nc(-c2cccc(Cl)c2)c(-c2ccc3ncccc3n2)s1`, the inhibition was -0.34% in experiment [1]; 2.86% in [2]; 7.16% in experiment [3]; 2.95% in [4]; 5.02% in experiment [5]; 4.04% in experiment [6]. Also, the inhibition in [7] is 4.05%; in experiment [8] it was -3.11%; in experiment [9], -0.66%; in [10], 2.19%; in experiment [11], 4.83%; in [12] it was 3.18%. In addition, the inhibition in [13] is 5.58%; in experiment [14], 1.1%; in [15], -2.15%; in experiment [16], 8.2%; in experiment [17] it was 14.4%; in [18] it was 1.48%. For the same compound, the inhibition in [19] amounted to 3.7%; in [20] it was 12.6%.

Regarding `CCc1nn2ncccc2c1-c1ccnc(NC2CC2)n1`, the inhibition in experiment [1] is 2.38%; in [2], -0.25%; in [3], 2.68%; in experiment [4] it was 1.72%; in experiment [5], 1.87%; in experiment [6], 3.61%. The inhibition is 3.63% in experiment [7]; -2% in [8]; 6.05% in experiment [9]; 3.98% in experiment [10]; 14.8% in experiment [11]; 2.59% in experiment [12]. In addition, the inhibition was found to be 17.4% in experiment [13]; 3.06% in experiment [14]; 24.8% in [15]; 3.95% in [16]; 8.22% in experiment [17]; 0.96% in [18]. Moreover, the inhibition came out at 3.67% in experiment [19] and 0.62% in experiment [20].

For `c1cc(-c2cnn3nc(N4CCOCC4)ccc23)nc(NC2CC2)n1`, the inhibition turned out to be 0.98% in experiment [1]; 1.83% in [2]; 1.21% in experiment [3]; 1.5% in [4]; 2.55% in experiment [5]; 3.34% in experiment [6]. Further, the inhibition in [7] was 6.11%; in experiment [8], -8.45%; in experiment [9], 60.1%; in [10] it was 1.84%; in experiment [11], 22%; in experiment [12], 7.41%. The inhibition in [13] was 46.8%; in experiment [14], 7.39%; in experiment [15], 75.5%; in [16], 5.74%; in experiment [17], 12.1%; in [18], -0.22%. The inhibition in [19] worked out at 5.78%; in experiment [20], 6.38%.

In the case of `Fc1ccc(-c2nn3ccccc3c2-c2ccncc2)cc1`, the inhibition in experiment [1] was 0.45%; in experiment [2] it was 0.38%; in [3] it was 0.3%; in [4], -0.15%; in experiment [5], -0.76%; in [6], 2.39%. Also, the inhibition is 7.59% in [7]; 0.8% in experiment [8]; 2.44% in experiment [9]; 1.94% in [10]; 8.81% in experiment [11]; -1.03% in experiment [12]. The inhibition stood at 4.77% in experiment [13]; 0.61% in experiment [14]; 2.01% in [15]; 2.07% in experiment [16]; 1.79% in experiment [17]; 2.33% in experiment [18]. Besides, the inhibition worked out at 7.42% in [19] and 5.52% in [20].

Regarding `CCn1c(-c2nonc2N)nc2cnc(Oc3cccc(NC(=O)c4ccc(N(C)C)cc4)c3)cc21`, the inhibition in [1] was -1.16%; in experiment [2], 0.09%; in experiment [3] it was 0.73%; in experiment [4], -0.04%; in experiment [5], 1.6%; in experiment [6] it was 1.57%. In addition, the inhibition in experiment [7] was 3.29%; in experiment [8], -5.17%; in experiment [9] it was 2.67%; in experiment [10], 6.99%; in experiment [11], 79.2%; in [12], 3.58%. Further, the inhibition in experiment [13] is 18.1%; in experiment [14] it was 1.17%; in experiment [15] it was 43.7%; in experiment [16], 2.62%; in [17] it was 5.59%; in experiment [18] it was -0.28%. Further, the values for the inhibition in experiment [19] and in experiment [20] were 3.56% and 3.32%, respectively.

As to `CCNC(=O)O[C@H]1CN[C@H](C#Cc2cc3ncnc(Nc4ccc(OCc5cccc(F)c5)c(Cl)c4)c3s2)C1`, the inhibition in experiment [1] amounted to 3.06%; in experiment [2], 3.01%; in experiment [3], 1.6%; in experiment [4], 2.47%; in experiment [5], 1.74%; in [6], 3.06%. Also, the inhibition in experiment [7] was 3.99%; in experiment [8], -3.3%; in experiment [9], 10.4%; in experiment [10] it was 1.24%; in experiment [11], 9.61%; in [12], 0.34%. Besides, the inhibition in experiment [13] stood at 8.23%; in [14], 1.85%; in experiment [15], 12%; in [16] it was 3.53%; in experiment [17], 9.99%; in experiment [18], 0.18%. The inhibition in experiment [19] worked out at 2.21%; in [20], 4.18%.

Take `[O-][S+]1CCN(Cc2ccc(-c3ccc4ncnc(Nc5ccc(OCc6cccc(F)c6)c(Cl)c5)c4c3)o2)CC1`: the inhibition in experiment [1] is 3.26%; in experiment [2], 3.51%; in [3] it was 2.84%; in experiment [4], 2.99%; in experiment [5], 3.32%; in experiment [6] it was -0.35%. Further, the inhibition in experiment [7] was 5.13%; in [8], -1.86%; in [9] it was 13.9%; in experiment [10], 4.7%; in experiment [11] it was 4.74%; in experiment [12], 4.97%. Further, the inhibition in experiment [13] turned out to be 9.46%; in experiment [14] it was 0.94%; in experiment [15], 6.06%; in [16], 9.61%; in experiment [17], 15.9%; in [18], 1.81%. In addition, the inhibition in [19] was 5.19%; in experiment [20] it was 7.46%.

As a reminder, the inhibition is the change of the read-out against control, counted positive when it falls.
